The campaign covered roughly 2,400 compounds. About 580 (24%) were called active. Only a sample is shown. Unmarked numbers belong to inactive results.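 How the source made its calls: active means activity change at or above the mean plus 3 SD of buffer wells without dofetilide, per plate; inactive means the rest.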

Activity change, less the hit threshold data for 99 molecules are collected here from PubChem BioAssay AID1942 (Johns Hopkins Ion Channel Center, 2009).

Chain of Potassium voltage-gated channel subfamily KQT member 2 (Rattus norvegicus) (O88943 whole entry, looked up): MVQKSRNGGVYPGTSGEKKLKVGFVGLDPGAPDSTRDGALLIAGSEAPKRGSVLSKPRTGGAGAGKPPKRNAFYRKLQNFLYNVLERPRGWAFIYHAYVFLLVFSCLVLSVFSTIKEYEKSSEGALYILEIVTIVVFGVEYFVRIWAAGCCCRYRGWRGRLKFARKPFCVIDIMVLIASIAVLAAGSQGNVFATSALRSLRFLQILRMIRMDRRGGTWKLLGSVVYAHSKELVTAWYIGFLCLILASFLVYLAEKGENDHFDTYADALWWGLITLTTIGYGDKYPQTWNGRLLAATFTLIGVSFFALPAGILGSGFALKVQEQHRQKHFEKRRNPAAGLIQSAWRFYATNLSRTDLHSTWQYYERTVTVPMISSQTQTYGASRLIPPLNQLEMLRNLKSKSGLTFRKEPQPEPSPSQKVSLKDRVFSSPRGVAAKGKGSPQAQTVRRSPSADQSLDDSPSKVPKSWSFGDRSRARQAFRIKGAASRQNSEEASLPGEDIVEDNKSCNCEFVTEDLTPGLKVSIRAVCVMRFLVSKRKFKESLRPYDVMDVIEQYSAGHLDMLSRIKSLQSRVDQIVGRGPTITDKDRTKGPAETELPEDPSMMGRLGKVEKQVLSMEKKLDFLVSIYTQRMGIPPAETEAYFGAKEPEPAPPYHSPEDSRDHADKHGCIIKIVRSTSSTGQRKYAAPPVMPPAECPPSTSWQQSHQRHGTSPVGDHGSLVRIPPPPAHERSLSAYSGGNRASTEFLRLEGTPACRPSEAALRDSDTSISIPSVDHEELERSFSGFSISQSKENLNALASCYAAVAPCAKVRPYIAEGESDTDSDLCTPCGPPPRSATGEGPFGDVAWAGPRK

The test has as its target Potassium voltage-gated channel subfamily KQT member 2 (Rattus norvegicus) (UniProt O88943). Description: KCNQ2 potentiation in CHO cells – cell-based, FluxOR thallium flux, counter-screen for hERG block protector project, confirmation (AID 1942).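 Further: normalized value minus buffer-control mean plus three SD of buffer wells.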 The following applies: FluxOR thallium flux fluorescence, at 10 µM, stronger effect = higher value.
Consider `CC(NC(=O)CCCn1cc([N+](=O)[O-])cn1)c1ccccc1` (centres undefined), for which the activity change, less the hit threshold is -27%.

`Cc1cc(Br)c(NC(=O)COC(=O)C2CC2C)c(Br)c1` (centres undefined): the activity change, less the hit threshold was 4.5% (active).

Take `COc1ccc(CCNC(=O)CC(NS(=O)(=O)c2ccc(NC(C)=O)cc2)C(C)C)cc1OC` (centres undefined): the activity change, less the hit threshold is -17.8%.

For the molecule `CS(=O)(=O)N1CCC(C(=O)Nc2c(F)cccc2F)CC1`, the activity change, less the hit threshold is -11.1%.

Consider `O=C(O)CCCCn1c(SCc2ccccc2Cl)nc2ccsc2c1=O`, for which the activity change, less the hit threshold is -5.9%.

On to `CCOc1ccccc1C(=O)NC1CC2CCCC(C1)N2Cc1nnnn1Cc1ccco1` (centres undefined), for which the activity change, less the hit threshold is -26.4%.

Consider `C=CCN(CC=C)C(=S)NC(=O)c1ccc([N+](=O)[O-])cc1`, for which the activity change, less the hit threshold is 48.5% (active).

Take `Cc1ccc(C(C(=O)NC(C)(C)C)N(Cc2cccnc2)C(=O)C(=O)NC2CCCCC2)o1` (centres undefined): the activity change, less the hit threshold is -14.6%.

In the case of `Cc1sc2nc(CN3CCOCC3)[nH]c(=S)c2c1C`, the activity change, less the hit threshold is 93.4% (active).

For `O=C(NC(=S)N1CCN(c2ccc(F)cc2)CC1)c1cccs1`, the activity change, less the hit threshold is 25.4% (active).

For `Cc1ccc(NC(=O)c2cc(NC(=O)/C=C\C(=O)O)ccc2N2CCCCC2)cc1`, the activity change, less the hit threshold was 3.1% (active).

`CCn1c(O)c(N=NC(=S)NCC2CCCO2)c2ccccc21` (centres undefined): the activity change, less the hit threshold is -9.1%.

With `O=C(NCC1CCCCC1)c1cccnc1Cl`, the activity change, less the hit threshold was -17.7%.

As to `Cc1ccc(S(=O)(=O)N(C)C)cc1NC(=S)NC(C)CCCC(C)C` (centres undefined), the activity change, less the hit threshold was -25.5%.

Turning to `COc1ccc(-n2c(SCC#N)nnc2-c2cccnc2)cc1`, the activity change, less the hit threshold was -24.2%.

With `Cc1ccc(NC(=S)NC(=O)c2ccc(Br)o2)c(C)c1`, the activity change, less the hit threshold is 8.1% (active).

With `COc1cccc2sc(Nc3nc(-c4ccccn4)cs3)nc12`, the activity change, less the hit threshold is 20.3% (active).

As to `CC(C)(C)OC(=O)N1CCC2(CC1)Oc1ccc(Cl)cc1C(=O)C21CC(c2ccc(Cl)cc2)=NO1` (centres undefined), the activity change, less the hit threshold was -20.7%.

`Fc1ccc2nc(Nc3nc4c(F)cc(F)cc4s3)sc2c1`: the activity change, less the hit threshold was -10.7%.

With `CCOc1ccc(NC(=S)NS(=O)(=O)c2cc(Br)ccc2OCC)cc1`, the activity change, less the hit threshold was 35.9% (active).

Turning to `Cc1c(C(=O)NNC(=O)c2ccncc2)oc2ccc(Br)cc12`, the activity change, less the hit threshold is -16.1%.

`O=C(c1ccc(Cl)c(S(=O)(=O)N2CCCC2)c1)N1CCN(c2ccccc2F)CC1`: the activity change, less the hit threshold is -7.1%.

In the case of `O=C(NC(=S)Nc1cccc([N+](=O)[O-])c1)c1ccco1`, the activity change, less the hit threshold is -20.7%.

Regarding `CCOC(=O)CN1C(=O)SC(Nc2ccc(C)cc2)C1=O` (centres undefined), the activity change, less the hit threshold is -7%.

For the molecule `Cc1ccc(S(=O)(=O)NC(=S)NC2CCCCC2)cc1`, the activity change, less the hit threshold is -11.5%.

`CCCCCOCC1CC(C/C(C)=N/Nc2nc(-c3ccccc3)cs2)C(=O)O1` (centres undefined): the activity change, less the hit threshold is -18.7%.

As for `COc1ccc(NC(=S)NC(NC(=O)c2cccc3ccccc23)C(Cl)(Cl)Cl)c([N+](=O)[O-])c1` (centres undefined), the activity change, less the hit threshold is -21.8%.

As to `Cc1c(C(=O)NC(=S)NCc2cccnc2)oc2ccccc12`, the activity change, less the hit threshold is -18.2%.

Regarding `COc1cccc(OCC(=O)NNC(=O)C(=O)Nc2ccc(OC)cc2OC)c1`, the activity change, less the hit threshold was 15.4% (active).

As for `O=C1CC(c2ccccc2)c2cccc(F)c21` (centres undefined), the activity change, less the hit threshold is -11.3%.

`CNC(=S)Nc1sc2c(c1C(=O)OC)CCC2`: the activity change, less the hit threshold was 8.9% (active).

Regarding `CC1=NNC(=O)C1CC(=O)N/N=C/C=C/c1ccccc1` (centres undefined), the activity change, less the hit threshold is -21.4%.

Consider `COCCn1c(=S)[nH]c2sc3c(c2c1=O)CCC(C)C3` (centres undefined), for which the activity change, less the hit threshold is 51.5% (active).

Consider `O=C(NCC(c1cccs1)N1CCOCC1)c1cc(S(=O)(=O)N2CCOCC2)ccc1F` (centres undefined), for which the activity change, less the hit threshold is -15.4%.

For the molecule `O=C(N/N=C1/C(=O)c2cccc3cccc1c23)c1ccc(Cl)cc1`, the activity change, less the hit threshold is 73.4% (active).

Turning to `O=C(CN1C(=O)NC(Cc2ccccc2)C1=O)Nc1ccccc1OC(F)F` (centres undefined), the activity change, less the hit threshold is -20.5%.

Turning to `O=C(c1ccccc1)c1nccn1-c1ccc(Cl)nn1`, the activity change, less the hit threshold is -7.9%.

As for `Cc1ccc(C(=O)NC2CCC(C)CC2)o1` (centres undefined), the activity change, less the hit threshold was -20.7%.

Consider `CCCCN(CCCC)C(=S)NC(=O)c1ccccc1Cl`, for which the activity change, less the hit threshold is 89.6% (active).

Take `S=c1nc(COc2ccccc2)[nH]c2ccccc12`: the activity change, less the hit threshold was 131% (active).

For `COc1cccc(C(=O)NNC(=O)C(=O)Nc2ccc(OC)cc2OC)c1`, the activity change, less the hit threshold was 29.6% (active).

For the molecule `O=C(NN1C(=O)C2C(c3ccccc3)C=CC(c3ccccc3)C2C1=O)c1ccncc1` (centres undefined), the activity change, less the hit threshold was -42.5%.

Take `COc1ccccc1C1C(C(=O)c2ccc(C)o2)=C(O)C(=O)N1c1cc(C)on1` (centres undefined): the activity change, less the hit threshold is -9.3%.

Turning to `CCn1c(=O)c(-[n+]2ccccc2)c(O)c2ccccc21`, the activity change, less the hit threshold is -27.1%.

As to `O=C(CC1NCCNC1=O)Nc1ccc([N+](=O)[O-])cc1` (centres undefined), the activity change, less the hit threshold was -27.7%.

For `O=C(CSc1nc2cc(Cl)ccc2s1)c1cc2ccccc2o1`, the activity change, less the hit threshold is -2%.

Consider `CC(Oc1ccc(Cl)cc1)/C(N)=N/O` (centres undefined), for which the activity change, less the hit threshold is -19.6%.

In the case of `Cc1ccc(NC(=S)NC(=O)c2cncc(Br)c2)cc1Cl`, the activity change, less the hit threshold was -17.8%.

`COc1ccc(/C=N/NC(=O)c2ccncc2)cc1CN1CCCc2ccccc21`: the activity change, less the hit threshold was -22.8%.

On to `CNC(=O)c1ccc(NC(=O)CN2c3cccc4cccc(c34)S2(=O)=O)cc1`, for which the activity change, less the hit threshold was -18.1%.

`C=CCNC(=S)Nc1nc2c(cc1C(=O)OCC)CCCC2`: the activity change, less the hit threshold was 1.1% (active).

Consider `O=C(O)/C=C/C(=O)Nc1ccc(OC(F)(F)F)cc1`, for which the activity change, less the hit threshold is -10.2%.

In the case of `CCOC(=O)c1c(NC(=S)NC)sc2c1CCCC2`, the activity change, less the hit threshold was 13% (active).

On to `COc1ccc(-n2nc(C)cc2Nc2ccccc2C(=O)O)cc1`, for which the activity change, less the hit threshold was 21.8% (active).

On to `Cc1ccc(-c2nc3ccccc3c(=O)n2O)cc1`, for which the activity change, less the hit threshold is 6.3% (active).

Consider `S=c1nc(-c2ccccc2)[nH]n1-c1ccccc1`, for which the activity change, less the hit threshold was 51.8% (active).

`C=C(C)Cc1c(C)nc(-c2ccccc2)[nH]c1=O`: the activity change, less the hit threshold is -12.3%.

Regarding `O=C(Nc1cccc2[nH]ncc12)c1ccc(F)cc1`, the activity change, less the hit threshold was -24.7%.

Consider `COc1ccc(N(CC(=O)N2CCN(Cc3ccccc3)CC2)S(C)(=O)=O)cc1OC`, for which the activity change, less the hit threshold is -16.5%.

On to `C/C(=N\N1CCN(C2c3ccccc3-c3ccccc32)CC1)c1ccncc1`, for which the activity change, less the hit threshold was -19.2%.

For `COc1cc(/C=N/Nc2nc(N3CCCC3)nc(N3CCCC3)n2)ccc1OCc1ccccc1F`, the activity change, less the hit threshold is -23.8%.

With `CCC(C)NC(=O)c1c(-c2cc(Cl)c(OC)c(Cl)c2)noc1C` (centres undefined), the activity change, less the hit threshold was -12.6%.

Take `COc1ccc(C(CC(=O)O)NC(=O)C(c2ccccc2)c2ccccc2)cc1` (centres undefined): the activity change, less the hit threshold was -23.8%.

Turning to `COc1ccc(N2CC(C(=O)OCC(=O)Nc3ccccc3C)CC2=O)cc1` (centres undefined), the activity change, less the hit threshold was -5.6%.

Regarding `Cc1nnc(N2C(=O)C(=O)/C(=C(\O)c3ccc4c(c3)CC(C)O4)C2c2ccccc2)s1` (centres undefined), the activity change, less the hit threshold was -7.2%.

For the molecule `O=C(Nc1nnc(-c2ccc3c(c2)CCCC3)o1)C1COc2ccccc2O1` (centres undefined), the activity change, less the hit threshold is 4.3% (active).

Consider `Cc1ccc2nc(-c3ccccn3)cc(C(=O)NC3CCN(C)CC3)c2c1`, for which the activity change, less the hit threshold is -23.8%.

For the molecule `Nc1ccc2nc(-c3cccs3)[nH]c2c1`, the activity change, less the hit threshold is -8.8%.

For `O=C(NC(=S)N1CCc2ccccc21)c1ccc(Br)o1`, the activity change, less the hit threshold is 19.1% (active).

For the molecule `COc1cccc([C@@H]2Oc3ccc(OC)cc3C(=O)[C@H]2OC(=O)NCc2ccc3c(c2)OCO3)c1`, the activity change, less the hit threshold was -12.3%.

On to `Oc1c(N=NC(=S)Nc2ccccc2F)c2ccccc2n1Cc1ccc(F)cc1`, for which the activity change, less the hit threshold is 2.8% (active).

In the case of `Cc1ccc(NC(=O)c2noc3c2CCC3)cc1C`, the activity change, less the hit threshold was -19.4%.

Consider `COc1cc(NC(=O)c2ccccc2)c(OC)cc1NC(=O)Cc1ccc(Br)cc1`, for which the activity change, less the hit threshold is 12.3% (active).

On to `CCCCN(C(=O)CNC(=O)c1cccs1)C(C(=O)NC1CCCC1)c1ccncc1` (centres undefined), for which the activity change, less the hit threshold was -7.8%.

On to `O=c1c2cccnc2[nH]c(=S)n1CCC1=CCCCC1`, for which the activity change, less the hit threshold is 48.1% (active).

As to `CCc1noc(C)c1C(=O)N1CCCC(N2CCN(c3ccccc3F)CC2)C1` (centres undefined), the activity change, less the hit threshold was -14.7%.

In the case of `COc1ccc(-n2c(O)c(/C=C3\C=Nc4ccccc43)c(=O)[nH]c2=O)cc1`, the activity change, less the hit threshold is -40%.

Consider `O=c1c(O)c(-c2ccc3c(c2)OCO3)oc2ccccc12`, for which the activity change, less the hit threshold was 12% (active).

With `O=[N+]([O-])c1ccccc1OCCNCc1ccccc1`, the activity change, less the hit threshold was -14.6%.

For the molecule `O=C(c1ccc(C(F)(F)F)cc1)C1CCCN(C(=O)CCc2ccncc2)C1` (centres undefined), the activity change, less the hit threshold is -24.8%.

Consider `C[n+]1ccccc1/C=C/c1ccc(C#N)cc1`, for which the activity change, less the hit threshold is -12.2%.

With `CC(C)(C)c1ccc(/C=C/C(=O)N2CCCCC2)cc1`, the activity change, less the hit threshold was 5.1% (active).

Regarding `CCc1c(C)sc(NC(=O)CN2CCN(C(=O)c3ccco3)CC2)c1C(=O)OC`, the activity change, less the hit threshold is 16.7% (active).

As for `CCOC(=O)c1c(C=O)c(C)n(Cc2ccccc2)c1C`, the activity change, less the hit threshold was -14.5%.

Take `O=C(N=C1SC2CS(=O)(=O)CC2N1c1cccc(Cl)c1Cl)C1CCCO1` (centres undefined): the activity change, less the hit threshold was -21.2%.

As for `COC(=O)C(C)Sc1nnc(Cc2cc(=O)[nH]c(=O)[nH]2)n1-c1cccc(OC)c1` (centres undefined), the activity change, less the hit threshold was -15.6%.

`COc1ccc(/C(C)=N/Nc2ccc(C(=O)O)cc2)c(OC)c1`: the activity change, less the hit threshold is -18.1%.

With `O=C(Nc1nc(-c2ccccc2)c(-c2ccccc2)o1)c1ccc(F)cc1`, the activity change, less the hit threshold is 9% (active).

As for `CSc1nc2sc3c(c2c(=S)[nH]1)CC(C)(C)OC3`, the activity change, less the hit threshold was 73.2% (active).

In the case of `COc1ccc(NC(=O)c2cn(-c3ccccc3)nc2-c2ccncc2)cc1`, the activity change, less the hit threshold was -9.7%.

On to `C/C(=N\Nc1nc2ccccc2nc1C)c1ccccc1O`, for which the activity change, less the hit threshold is 7.3% (active).

As for `C=CCn1c2ccccc2c(=O)c2cc(C#Cc3ccsc3)ccc21`, the activity change, less the hit threshold is -16%.

With `CCCNc1c(NS(=O)(=O)c2cccc(C#N)c2)c(=O)oc2ccccc12`, the activity change, less the hit threshold was -15.8%.

Turning to `CCNC(=S)Nc1nc2c(cc1C(=O)OCC)CCCC2`, the activity change, less the hit threshold was 6.4% (active).

In the case of `CSc1ccc(CNc2nc3ccccc3n3cnnc23)cc1`, the activity change, less the hit threshold was -28.3%.

For the molecule `C=CCOc1ccccc1/C=c1\sc2nc(=O)c(C)nn2c1=O`, the activity change, less the hit threshold is -17.3%.

Turning to `C/C(=N/NC(=O)c1sc(NS(=O)(=O)c2ccccc2)nc1C)c1sc(N)nc1C`, the activity change, less the hit threshold is -11.4%.

Take `O=C(NC(=S)Nc1ccccc1N1CCCC1)c1ccc(-c2cccc([N+](=O)[O-])c2)o1`: the activity change, less the hit threshold was -10.1%.

Turning to `O=c1c(O)c(-c2cccs2)oc2ccccc12`, the activity change, less the hit threshold was 95.3% (active).
